{
  "source": "PubChem BioAssay (NCATS)",
  "data": [
    {"assay": "qHTS profiling of the MIPE4 collection as inhibitors of Plasmodium falciparum (HB3) proliferation (AID 743347)", "conditions": "P. falciparum HB3 in erythrocytes, SYBR Green DNA, 72 h; at 28.5 µM (top of the series) unless noted", "from_the_text": "Plasmodium falciparum is a virulent malarial parasite that kills 1-2 million people worldwide each year. Transmitted by mosquitoes, the sporozoite form of the parasite enters the blood stream to infect hepatocytes, where they become merozoites that infect red blood cells (erythrocytes). Within erythrocytes, merozoites begin a […] cycle of growth and division, after which the parasite is released to infect new red blood cells. Gametocytes, which form within erythrocytes as well, circulate in the bloodstream and are ingested by the mosquito, thereby completing the life cycle. To profile malarial isolates for differential chemical responses and to identify inhibitors of malarial growth, an assay that measures P. falciparum growth and replication within erythrocytes was employed. This assay uses a DNA binding fluorescent dye (SYBR Green) to detect parasite DNA following cell lysis. Because mature erythrocytes lack DNA, only Plasmodium-derived DNA is detected.\nThe SYBR Green viability assay was adapted from a method described previously (Plouffe et al., 2008). For screening 3 ul culture medium was dispensed into 1536 well black clear bottom plates (Aurora Biotechnologies) using a Multidrop Combi (Thermo Fisher Scientific Inc.), 23 nL compounds in DMSO were added by a pin tool (Kalypsys), and 5 ul of erythrocytes infected with P. falciparum (0.3% parasitemia, 2.5% hematocrit final concentration) were added. The plates were incubated at 37 C in a humidified incubator in 5% CO2 for 72 h, and 2 ul lysis buffer (20 mM Tris HCl, 10 mM EDTA, 0.16% saponin, 1.6% triton X, 10X SYBR Green I supplied as 10,000X […] by Invitrogen) was added to each well. The plates were mixed for 25 sec with gentle shaking and incubated overnight at room temperature in the dark. The following morning, fluorescence intensity at 485(14) nm excitation and 535(25) nm emission wavelengths was measured on an EnVision (Perkin Elmer) plate reader. Plate reads were normalized relative to the control inhibitor (0.29 uM artemisinin) and vehicle (DMSO) wells present on each plate and then corrected by an algorithm using vehicle-only control plates at the beginning and end of the compound plate stack.", "values": [
      {"compound": "CN1CCC(COc2cnc(-c3cccc(Cn4nc(-c5cccc(C#N)c5)ccc4=O)c3)nc2)CC1", "growth, % of control": "4.54%"},
      {"compound": "Cc1ccc(NC(=O)c2ccc(CN3CCN(C)CC3)cc2)cc1Nc1nc(-c2cccnc2)cs1", "growth, % of control": "4.3%"},
      {"compound": "CNc1nc(-c2ccc3c(N)n[nH]c3c2)cc(N2C[C@@H](C(=O)NC3CCCCC3)CC[C@@H]2C)n1", "growth, % of control": "4.91%"},
      {"compound": "CNC(=O)c1cc(COc2nnc(Nc3ccc(Cl)cc3)c3ccoc23)ccn1", "growth, % of control": "48.2%"},
      {"compound": "CCCC1OC2C[C@@H]3[C@H]4CCC5=CC(=O)C=C[C@]5(C)[C@H]4C(O)C[C@]3(C)[C@]2(C(=O)CO)O1", "note": "(stereo not given in full)", "growth, % of control": "5.33%"},
      {"compound": "C[C@@H]1[C@H](C)CC[C@]2(C(=O)O)CC[C@]3(C)C(=CC[C@@H]4[C@@]5(C)CC[C@H](O)C(C)(C)[C@H]5CC[C@]43C)[C@@H]12", "growth, % of control": "3.02% [at 57.5 µM]"},
      {"compound": "CN(C)CCN(Cc1ccc(Cl)cc1)c1ccccn1", "growth, % of control": "53%"},
      {"compound": "COc1nccc(-c2c(-c3ccc(F)cc3)ncn2C2CCC(O)CC2)n1", "note": "(stereo not given)", "growth, % of control": "28.5%"},
      {"compound": "O=C(NCCCCN1CCOCC1)c1cc2ccccc2o1", "growth, % of control": "87.4%"},
      {"compound": "CCN1CCC(n2cc(CNc3cc(Cl)c4ncc(C#N)c(Nc5ccc(F)c(Cl)c5)c4c3)nn2)CC1", "growth, % of control": "7.52%"},
      {"compound": "CCCCC(F)(F)[C@@]1(O)CC[C@H]2[C@H](CC(=O)[C@@H]2CCCCCCC(=O)O)O1", "growth, % of control": "83%"},
      {"compound": "O=C1CN2Cc3c(ccc(Cl)c3Cl)N=C2N1", "growth, % of control": "85.4%"},
      {"compound": "O=C(c1ccc(C=Cc2n[nH]c3ccccc23)cc1)N1CCNCC1", "growth, % of control": "6.97%"},
      {"compound": "CC(C)Oc1cc(Nc2nc(N[C@@H](C)c3ccc(F)cn3)ncc2Cl)[nH]n1", "growth, % of control": "14.7%"},
      {"compound": "Cc1cc2c(cc1C1(c3ccc(C(=O)O)cn3)CC1)C(C)(C)CCC2(C)C", "growth, % of control": "78.5%"},
      {"compound": "Cc1ccccc1C(=O)c1ccc(Nc2ccc(Br)cc2N)cc1Cl", "growth, % of control": "28.4%"},
      {"compound": "Cc1nn(Cc2ccccc2Cl)c(C)c1CN(C)CC(O)COc1ccc(Cl)cc1", "note": "(stereo not given)", "growth, % of control": "7.87%"},
      {"compound": "Cc1ccc(C(=O)N(CCCN)[C@@H](c2oc3cc(Cl)ccc3c(=O)c2Cc2ccccc2)C(C)C)cc1", "growth, % of control": "5.08%"},
      {"compound": "CO[C@@H]1C(N(C)C(=O)c2ccccc2)C[C@H]2O[C@]1(C)n1c3ccccc3c3c4c(c5c6ccccc6n2c5c31)C(=O)NC4=O", "note": "(stereo not given in full)", "growth, % of control": "28.7%"},
      {"compound": "CN1CC(=O)NC1=NC(=O)Nc1cccc(Cl)c1", "growth, % of control": "98.8%"},
      {"compound": "CC[C@]1(O)C[C@H]2CN(CCC3=c4ccccc4=N[C]3[C@@](C(=O)OC)(c3cc4c(cc3OC)N(C)[C@H]3[C@@](O)(C(N)=O)[C@H](O)[C@]5(CC)C=CCN6CC[C@]43[C@@H]65)C2)C1", "growth, % of control": "17.4%"},
      {"compound": "Cc1ccc(NC(=O)c2cccc(N(C)C)c2)cc1NC(=O)c1ccc(O)cc1", "growth, % of control": "31.2%"},
      {"compound": "CCCCCOC(=O)Nc1nc(=O)n([C@@H]2O[C@H](C)[C@@H](O)C2O)cc1F", "note": "(stereo not given in full)", "growth, % of control": "171%"},
      {"compound": "CC(C)CN(C[C@@H](O)[C@H](Cc1ccccc1)NC(=O)O[C@H]1CO[C@H]2OCC[C@H]21)S(=O)(=O)c1ccc(N)cc1", "growth, % of control": "8.15%"},
      {"compound": "CC(NCCc1ccc(O)cc1)C(O)c1ccc(O)cc1", "note": "(stereo not given)", "growth, % of control": "96.6%"},
      {"compound": "COC(=O)[C@H](c1ccccc1Cl)N1CCc2sccc2C1", "growth, % of control": "24.3%"},
      {"compound": "CN(C)CCOc1ccc(-c2nc(-c3ccc4c(c3)CCC4=NO)c(-c3ccncc3)[nH]2)cc1", "growth, % of control": "2.95%"},
      {"compound": "CC[C@@H]([C@H](C)O)n1ncn(-c2ccc(N3CCN(c4ccc(OCC5CO[C@@](Cn6cncn6)(c6ccc(F)cc6F)C5)cc4)CC3)cc2)c1=O", "note": "(stereo not given in full)", "growth, % of control": "5.52%"},
      {"compound": "OC[C@H]1O[C@@H](Oc2ccc(O)cc2)[C@H](O)[C@@H](O)[C@H]1O", "growth, % of control": "93.4%"},
      {"compound": "COc1cc2ncn(-c3cc(OCc4ccccc4S(C)(=O)=O)c(C#N)s3)c2cc1OC", "growth, % of control": "90.8%"},
      {"compound": "CCCCc1ccc(NS(=O)(=O)c2ccc(C)c(C(=O)N3CCN(c4cccc(C)c4C)CC3)c2)cc1", "growth, % of control": "257%"},
      {"compound": "O=C(Nc1ccccc1)Nc1ccc(-c2ccc(C(=O)[C@H]3CCC[C@H]3C(=O)O)cc2)cc1", "growth, % of control": "51.7%"},
      {"compound": "COc1cc2c(cc1OC)[C@@H]1Cc3ccc(OC)c(OC)c3CN1CC2", "growth, % of control": "11.1%"},
      {"compound": "CCC(=O)N1CCN(c2ccc(-n3c(=O)ccc4cnc5ccc(-c6cnc7ccccc7c6)cc5c43)cc2C(F)(F)F)CC1", "growth, % of control": "4.5%"},
      {"compound": "C[C@]12C=CC(=O)C=C1CC[C@@H]1[C@@H]2[C@@H](O)C[C@@]2(C)[C@@H]1CC[C@]2(O)C(=O)CO", "growth, % of control": "78%"},
      {"compound": "CCCCOCCOc1nc(-c2ccc(C(=O)O)c(F)c2)sc1C", "growth, % of control": "85%"},
      {"compound": "Nc1ncnc2c1c(-c1cccc(OCc3ccccc3)c1)cn2C1CC(CN2CCC2)C1", "note": "(stereo not given)", "growth, % of control": "12.8%"},
      {"compound": "C=C1[C@H](n2cnc3c(=O)[nH]c(N)nc32)C[C@H](O)[C@H]1CO", "growth, % of control": "42.8%"},
      {"compound": "CC1CNc2c(cccc2S(=O)(=O)N[C@@H](CCCN=C(N)N)C(=O)N2CC[C@@H](C)C[C@@H]2C(=O)O)C1", "note": "(stereo not given in full)", "growth, % of control": "86.9%"},
      {"compound": "CCC[C@H](Nc1nc(-c2ccc(NC(=O)NCC)c(OC)c2)ncc1C)c1cccnc1", "growth, % of control": "4.28%"}
    ]}
  ]
}
